Rows were chosen to be rich in hits. Some 9.5% of all compounds tested hit in one or more screens of this group.
Tau ThT inhib: tau fibrillization inhibition (ThT binding); recombinant tau K18 P301L, heparin-induced fibrillization, ThT fluorescence; AID 1460; 2.1% of 270,000 active; Potency, µM (top dose mostly 57.4 µM), most hits filed as inhibitors; P10636; further: nearly all actives have a fitted effect of over 55% in size
Target sequence (P10636 561-689 P618L limits assumed): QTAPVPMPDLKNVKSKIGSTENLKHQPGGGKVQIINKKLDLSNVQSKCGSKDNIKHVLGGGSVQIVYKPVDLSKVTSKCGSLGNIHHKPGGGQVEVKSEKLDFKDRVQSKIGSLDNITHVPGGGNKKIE
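Aggregation was driven by heparin (20 uM final) acting on recombinant tau […] bearing P301L in 100 mM sodium acetate pH 7; fibrils were detected with Thioflavin T.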
Tau FP inhib: blocks human tau fibril formation measured by polarization; P10636; K18 P301L tau heparin fibrillization, Alexa594 FP, 6 h; Potency, µM (series often up to 57.7 µM), usual class: inhibitors; 0.39% of 280,000 active; further: nearly all actives have a fitted effect of over 55% in size
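Read-out: fluorescence polarization of Alexa 594-labeled tau (0.24 uM), 555 nm excitation, 632 nm emission. Mixtures held 15 uM unlabeled K18 P301L, compound and 20 uM heparin, pH 7 acetate buffer, incubated 6 hr at 37 C.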
ALDH1A1 inh: blocks purified human ALDH1A1 activity; P00352; Purified ALDH1A1, NADH fluorescence, propionaldehyde substrate; Potency, µM (doses to about 75.3 µM), usual class: inhibitors; 7.3% of 220,000 active; AID 1030; active means well fitted inhibition curve with a large enough effect, not every such curve was filed as active; inconclusive means small, poorly fitted or top-dose-only effect, or another doubt; inactive means no such curve, though single readings can be large or run the other way
NPSR antagonist: blocks cAMP signaling of the human neuropeptide S receptor | Potency, µM (series often up to 38.3 µM), hits mostly inhibitors | AID 1461 | CHO-NPSR cells, cAMP TR-FRET, antagonist mode | 1% of 220,000 active; further: nearly all actives have a fitted effect of over 50% in size
HPGD block: blocks human HPGD enzyme activity. P15428. purified HPGD, NADH fluorescence kinetic, PGE2 substrate. Potency, µM, most hits filed as inhibitors. 4.3% of 150,000 active; active means well fitted inhibition curve with a large enough effect, not every such curve was filed as active; inconclusive means small, poorly fitted or top-dose-only effect, or another doubt; inactive means no such curve, though single readings can be large or run the other way
Target sequence (P15428 whole entry, looked up): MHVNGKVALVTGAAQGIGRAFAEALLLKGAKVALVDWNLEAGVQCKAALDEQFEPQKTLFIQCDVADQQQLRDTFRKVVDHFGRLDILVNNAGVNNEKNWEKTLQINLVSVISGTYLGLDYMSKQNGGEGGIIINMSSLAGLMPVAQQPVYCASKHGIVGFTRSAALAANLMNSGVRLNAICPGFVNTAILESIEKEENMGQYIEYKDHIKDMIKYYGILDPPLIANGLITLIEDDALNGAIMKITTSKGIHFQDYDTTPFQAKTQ
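20 nM HPGD preincubated 15 min at room temperature with compound in 50 mM Tris-HCl pH 8, 0.01% Tween 20. Started with 1 mM NAD+ and 30 uM prostaglandin E2; NADH fluorescence (360/450 nm) read 5 times over 30-s intervals, last minus first.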
Tau fluor cs: counter-screen for tau fibril formation inhibitors. tau K18 P301L (four-repeat tau fragment) Alexa594 fluorescence, heparin fibrillization. Potency, µM (highest dose often 57.7 µM). 0.93% of 280,000 active; further: nearly all actives have a fitted effect of over 55% in size
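Human K18 P301L tau (15 uM unlabeled plus 0.24 uM Alexa 594-labeled, final) in 100 mM sodium acetate pH 7 was mixed with compound and 20 uM heparin and incubated 6 hr at 37 C.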
A number is an active result; n = inactive; u = inconclusive; x = no result shown; [ ] = dose if it differs, or a comment. Unless noted, the call rests on the fitted dose curve; in most records, active means well fitted curve in the direction sought with a large enough effect; inconclusive means small, poorly fitted or top-dose-only effect, or another doubt; inactive means no such curve, though single readings can be large; an effect the other way counts as inactive or inconclusive.

SMILES	Tau ThT inhib	Tau FP inhib	ALDH1A1 inh	NPSR antagonist	HPGD block	Tau fluor cs
Cc1ccc2c(c1)N(CC(=O)O)C(=O)CO2	n	n	n	n	n	n
CC1=NOC(=O)/C1=C/c1ccc2c(c1)OCO2	u	n	u	n	x	n
O=c1cc(-c2ccc([N+](=O)[O-])cc2)nc2cc(-c3ccc(F)cc3)[nH]n12	10µM	n	7.9µM	n	n	u
NC(=O)c1c(N)sc2c1CCC2	u	u	u	n	x	n
CN1CCc2c(sc3c2C(=O)NC(c2cccs2)N3)C1 (stereo unspecified)	13µM	u	u	n	n	n
O=[N+]([O-])c1ccc(N2CCN(C(=S)Nc3ccc(F)cc3)CC2)cc1	u	n	u	n	x	u
Fc1ccc(NC(=S)NCc2cccnc2)cc1	n	n	n	n	x	n
Cn1c(C(=O)N2CCCC(C(=O)NCc3cccs3)C2)cc2sccc21 (stereo unspecified)	n	n	u	n	n	n
O=C(O)c1cc(NC(=O)C2CCCO2)cc(NC(=O)C2CCCO2)c1 (stereo unspecified)	n	n	n	n	n	n
S=C(Nc1ccc2cn[nH]c2c1)Nc1ccccc1Cl	14µM	n	14µM	n	n	u
O=C(NC1(O)C(=O)c2ccccc2C1=O)c1c(Cl)cccc1Cl	x	u	x	n	x	n
COc1cc2[nH]c(=S)n(Cc3ccccc3)c(=O)c2cc1OC	n	n	4.5µM	n	x	n
COc1ccc(CNC(=O)c2ccc(NC(=O)N3CCSc4ccccc43)cc2)cc1	n	u	x	x	x	u
COc1ccc(C2c3c(n(C)c4ccccc34)C(=O)N2CC(=O)Nc2cccc(Cl)c2)cc1 (stereo unspecified)	n	u	x	x	x	n
CN(C)c1ccc(C(=S)NCc2ccco2)cc1	10µM	n	5.01µM	n	u	u
COCCn1c(=O)c(-c2cc(F)cc(F)c2)nc2cnc(Oc3ccc(OC)cc3)nc21	x	x	n	x	n	x
Fc1cccc(Cl)c1/C=N\N=C1c2ccccc2-c2ccccc21	x	x	n[13.5 µM]	x	n	x
O=c1c2c3c(sc2ncn1/N=C/c1ccccc1)CCCC3	u	n	11µM	n	n	n
Nc1ccccc1NC1CCCCC1	22µM	n	n	n	x	u
Cn1c(=O)c2c(nc(SCCCC#N)n2Cc2ccccc2F)n(C)c1=O	n	n	2.82µM	n	n	n
Cc1cc(C2=NNC(=NC3CC3)SC2)c(C)n1Cc1ccco1	u	u	20µM	n	n	n
COCCCNC(=O)CSc1nc(-c2ccc(OC)cc2)[nH]c1-c1ccc(OC)cc1	u	n	x	x	x	u
O=C(NC(=S)NNC(=O)c1ccccc1F)c1cccnc1	n	n	7.1µM	n	x	n
Cc1c(C(=O)Nc2ccc3c(c2)CCC3)cccc1[N+](=O)[O-]	n	n	9.46µM	n	n	n
COC(=O)c1cccc(Nc2c(-c3cc(Br)ccc3O)nc3nc[nH]n23)c1	n	n	x	x	x	n
SMILES	Tau ThT inhib	Tau FP inhib	ALDH1A1 inh	NPSR antagonist	HPGD block	Tau fluor cs
Cc1ccc(NC(=O)c2cc(NC(=O)c3ccco3)ccc2N2CCOCC2)cc1	n	n	u	n	n	n
CCCC(=O)Nc1nc2ccc(OCC)cc2s1	n	n	n	n	n	n
CC(Nc1oc(-c2ccccc2)nc1-c1ccc(C(F)(F)F)cc1)c1ccccc1 (stereo unspecified)	n	n	n	x	n	n
COc1ccc(S(=O)(=O)N2CCCCC2)cc1NS(=O)(=O)c1ccccc1F	n	n	u	n	x	n
Cc1cc(SCC(=O)NN=C2CCN(C(C)C)CC2)c(C)cc1Br	n	n	u	n	25µM	n
COc1ccccc1CNC(=O)CC(C)C	n	n	n	n	25.1µM	n
CCC(C)Oc1ccccc1C1CC(=O)NC2=C1C(=O)CCC2 (stereo unspecified)	n	n	n	n	n	n
O=c1c2ccccc2c(C=NC2CCS(=O)(=O)C2)c(O)n1-c1ccccc1 (stereo unspecified)	n	n	18µM	n	n	n

Source: PubChem BioAssay (National Center for Advancing Translational Sciences (NCATS))
